Data from PubChem BioAssay AID1159580 (chemical genetic matrix, 2015).
The campaign covered roughly 5,500 compounds. About 2,000 (36%) were called active. Roughly 18% stayed inconclusive and do not appear here. No stated cut-off is given here; in the data, active means normalized growth mostly below about 0.91 (no sharp cut-off); inconclusive means no clear call, values can overlap the other calls; inactive means mostly above about 0.92. This is one part of the list.

Assay: chemical genetic growth profiling, strain panel (AID 1159580);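 further: tested at 20 µM; growth read once vehicle control cultures reached saturation at 30 °C; 1 = growth at the plate median or of vehicle wells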
Conditions: S. cerevisiae deletion strains, growth OD

Measured: normalized growth

O=C(O)C1CCCN(CCC=C(c2ccccc2)c2ccccc2)C1 (stereo not drawn)
inactive: locus YAL013W, strain DEP1, stronger effect = lower value 1.04 | locus YAL040C, strain CLN3, stronger effect = lower value 1.06 | locus YCL061C, strain MRC1 (second series), stronger effect = lower value 1.01 | locus YDR150W, strain NUM1, stronger effect = lower value 1.01 | locus YDR363W, strain ESC2, stronger effect = lower value 1.02 | locus YER002W, strain NOP16, stronger effect = lower value 1 | locus YGR078C, strain PAC10, stronger effect = lower value 1.02 | locus YGR229C, strain SMI1, stronger effect = lower value 1.04 | locus YMR263W, strain SAP30, stronger effect = lower value 1.01 | locus YMR307W, strain GAS1, stronger effect = lower value 1.01 | locus YNL153C, strain GIM3, stronger effect = lower value 1.08 | locus YNL175C, strain NOP13, stronger effect = lower value 0.999 | locus YNL197C, strain WHI3, stronger effect = lower value 1 | locus YNL224C, strain SQS1, stronger effect = lower value 0.997 | locus YNL322C, strain KRE1, stronger effect = lower value 1.05 | locus YOR083W, strain WHI5 (second series), stronger effect = lower value 1.04 | locus YPL055C, strain LGE1, stronger effect = lower value 1.03 | locus YPL241C, strain CIN2, stronger effect = lower value 1.01
